These results are taken from the supplement of paper PMC11001985.

Values without a mark were called inactive.

Sequence of UniProt P11717 (P11717 whole entry): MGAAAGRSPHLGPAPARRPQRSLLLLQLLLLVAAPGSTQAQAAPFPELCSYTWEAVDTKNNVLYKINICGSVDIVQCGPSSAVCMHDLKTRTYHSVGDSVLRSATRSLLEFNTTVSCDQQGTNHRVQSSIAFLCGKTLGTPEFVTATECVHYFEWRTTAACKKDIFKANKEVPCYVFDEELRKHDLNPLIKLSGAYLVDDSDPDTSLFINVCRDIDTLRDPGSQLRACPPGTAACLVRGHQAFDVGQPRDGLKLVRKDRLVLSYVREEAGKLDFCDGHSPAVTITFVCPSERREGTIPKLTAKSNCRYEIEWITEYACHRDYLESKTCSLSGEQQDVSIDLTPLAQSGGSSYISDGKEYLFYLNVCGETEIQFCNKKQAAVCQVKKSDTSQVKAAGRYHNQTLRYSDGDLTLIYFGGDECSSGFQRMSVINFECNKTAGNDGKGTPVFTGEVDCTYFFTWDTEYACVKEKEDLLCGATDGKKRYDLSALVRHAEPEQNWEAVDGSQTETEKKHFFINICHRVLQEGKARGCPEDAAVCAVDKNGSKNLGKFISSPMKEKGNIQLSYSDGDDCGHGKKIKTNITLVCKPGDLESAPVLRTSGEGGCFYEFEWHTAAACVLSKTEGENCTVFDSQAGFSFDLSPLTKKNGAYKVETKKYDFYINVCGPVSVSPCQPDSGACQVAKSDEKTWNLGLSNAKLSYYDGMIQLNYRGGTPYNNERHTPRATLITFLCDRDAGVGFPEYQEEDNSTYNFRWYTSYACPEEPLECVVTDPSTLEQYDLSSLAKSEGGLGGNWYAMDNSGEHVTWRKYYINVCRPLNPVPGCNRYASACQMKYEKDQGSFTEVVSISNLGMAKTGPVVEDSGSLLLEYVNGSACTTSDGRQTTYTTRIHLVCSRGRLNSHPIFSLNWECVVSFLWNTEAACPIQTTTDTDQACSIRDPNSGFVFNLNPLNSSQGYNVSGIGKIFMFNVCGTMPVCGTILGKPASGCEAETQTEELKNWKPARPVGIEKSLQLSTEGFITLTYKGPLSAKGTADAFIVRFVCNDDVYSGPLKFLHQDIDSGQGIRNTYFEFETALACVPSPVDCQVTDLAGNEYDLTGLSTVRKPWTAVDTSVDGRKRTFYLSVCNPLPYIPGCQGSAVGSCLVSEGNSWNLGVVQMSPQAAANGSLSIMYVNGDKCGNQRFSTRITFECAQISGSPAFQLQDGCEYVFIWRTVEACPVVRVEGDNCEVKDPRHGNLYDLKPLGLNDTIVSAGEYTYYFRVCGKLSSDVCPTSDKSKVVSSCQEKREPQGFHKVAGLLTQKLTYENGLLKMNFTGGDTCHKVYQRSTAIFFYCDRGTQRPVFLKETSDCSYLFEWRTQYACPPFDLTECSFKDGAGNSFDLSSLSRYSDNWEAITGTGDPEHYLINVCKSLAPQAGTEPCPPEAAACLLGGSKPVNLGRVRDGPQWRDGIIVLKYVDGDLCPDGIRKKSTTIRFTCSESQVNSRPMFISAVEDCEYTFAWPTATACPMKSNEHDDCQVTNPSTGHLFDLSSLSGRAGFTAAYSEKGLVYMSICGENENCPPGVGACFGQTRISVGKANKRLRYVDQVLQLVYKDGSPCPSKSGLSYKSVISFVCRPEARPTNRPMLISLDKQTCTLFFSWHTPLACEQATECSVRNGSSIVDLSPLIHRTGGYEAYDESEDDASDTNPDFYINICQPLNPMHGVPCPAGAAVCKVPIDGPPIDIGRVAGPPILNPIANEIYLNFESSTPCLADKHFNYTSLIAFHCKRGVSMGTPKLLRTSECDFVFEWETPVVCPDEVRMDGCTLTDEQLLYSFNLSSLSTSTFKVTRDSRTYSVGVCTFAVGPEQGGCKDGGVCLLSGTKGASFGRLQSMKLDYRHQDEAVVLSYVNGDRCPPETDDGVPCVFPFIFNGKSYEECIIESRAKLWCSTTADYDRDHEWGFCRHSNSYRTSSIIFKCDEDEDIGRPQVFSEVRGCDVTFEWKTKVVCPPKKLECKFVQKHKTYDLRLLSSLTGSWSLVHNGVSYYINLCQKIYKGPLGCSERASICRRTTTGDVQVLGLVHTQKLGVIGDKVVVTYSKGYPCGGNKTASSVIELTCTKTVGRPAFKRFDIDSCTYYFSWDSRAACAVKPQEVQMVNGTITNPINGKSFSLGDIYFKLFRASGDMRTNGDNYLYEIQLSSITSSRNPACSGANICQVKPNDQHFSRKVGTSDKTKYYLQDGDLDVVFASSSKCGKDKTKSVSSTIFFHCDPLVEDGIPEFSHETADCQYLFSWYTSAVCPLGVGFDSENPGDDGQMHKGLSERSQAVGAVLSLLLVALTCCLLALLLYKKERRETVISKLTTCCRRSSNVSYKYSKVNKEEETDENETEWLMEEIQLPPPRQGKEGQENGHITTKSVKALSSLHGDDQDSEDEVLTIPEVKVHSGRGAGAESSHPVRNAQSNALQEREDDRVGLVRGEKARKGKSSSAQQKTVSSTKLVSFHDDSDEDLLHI
Sequence of UniProt P41252 (P41252 whole entry): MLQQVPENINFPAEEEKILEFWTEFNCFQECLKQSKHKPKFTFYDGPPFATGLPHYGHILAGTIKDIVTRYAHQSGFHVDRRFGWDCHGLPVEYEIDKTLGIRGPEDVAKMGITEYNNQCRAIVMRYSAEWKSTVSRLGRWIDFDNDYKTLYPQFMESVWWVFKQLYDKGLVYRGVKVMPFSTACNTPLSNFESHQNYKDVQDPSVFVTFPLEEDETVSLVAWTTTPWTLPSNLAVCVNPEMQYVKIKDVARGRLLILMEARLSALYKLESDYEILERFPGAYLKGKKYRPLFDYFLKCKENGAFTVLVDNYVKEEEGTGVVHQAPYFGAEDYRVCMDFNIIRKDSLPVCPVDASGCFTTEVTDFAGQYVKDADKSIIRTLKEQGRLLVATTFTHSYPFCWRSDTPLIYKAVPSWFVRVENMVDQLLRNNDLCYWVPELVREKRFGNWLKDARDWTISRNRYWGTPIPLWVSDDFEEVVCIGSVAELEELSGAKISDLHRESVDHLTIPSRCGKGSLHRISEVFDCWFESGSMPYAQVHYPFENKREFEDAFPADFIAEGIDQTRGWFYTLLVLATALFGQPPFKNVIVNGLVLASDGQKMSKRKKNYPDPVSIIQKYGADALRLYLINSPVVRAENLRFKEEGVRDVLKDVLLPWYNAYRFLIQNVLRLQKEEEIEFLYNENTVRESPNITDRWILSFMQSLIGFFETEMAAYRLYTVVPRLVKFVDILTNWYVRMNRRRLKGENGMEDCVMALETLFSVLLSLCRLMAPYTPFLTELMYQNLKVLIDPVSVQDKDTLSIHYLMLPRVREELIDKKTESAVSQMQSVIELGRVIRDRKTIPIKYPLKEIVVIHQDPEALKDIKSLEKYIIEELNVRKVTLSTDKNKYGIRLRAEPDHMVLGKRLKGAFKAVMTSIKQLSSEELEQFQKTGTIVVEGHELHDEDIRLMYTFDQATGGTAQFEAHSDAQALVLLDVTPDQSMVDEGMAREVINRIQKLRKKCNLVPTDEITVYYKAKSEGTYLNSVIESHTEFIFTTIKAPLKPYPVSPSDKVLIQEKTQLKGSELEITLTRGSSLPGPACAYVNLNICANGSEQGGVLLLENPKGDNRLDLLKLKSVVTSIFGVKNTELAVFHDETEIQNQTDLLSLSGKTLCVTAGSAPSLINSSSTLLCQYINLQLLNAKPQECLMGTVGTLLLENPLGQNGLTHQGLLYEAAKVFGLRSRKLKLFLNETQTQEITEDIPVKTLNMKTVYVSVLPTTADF
Sequence of UniProt P14625 (P14625 whole entry): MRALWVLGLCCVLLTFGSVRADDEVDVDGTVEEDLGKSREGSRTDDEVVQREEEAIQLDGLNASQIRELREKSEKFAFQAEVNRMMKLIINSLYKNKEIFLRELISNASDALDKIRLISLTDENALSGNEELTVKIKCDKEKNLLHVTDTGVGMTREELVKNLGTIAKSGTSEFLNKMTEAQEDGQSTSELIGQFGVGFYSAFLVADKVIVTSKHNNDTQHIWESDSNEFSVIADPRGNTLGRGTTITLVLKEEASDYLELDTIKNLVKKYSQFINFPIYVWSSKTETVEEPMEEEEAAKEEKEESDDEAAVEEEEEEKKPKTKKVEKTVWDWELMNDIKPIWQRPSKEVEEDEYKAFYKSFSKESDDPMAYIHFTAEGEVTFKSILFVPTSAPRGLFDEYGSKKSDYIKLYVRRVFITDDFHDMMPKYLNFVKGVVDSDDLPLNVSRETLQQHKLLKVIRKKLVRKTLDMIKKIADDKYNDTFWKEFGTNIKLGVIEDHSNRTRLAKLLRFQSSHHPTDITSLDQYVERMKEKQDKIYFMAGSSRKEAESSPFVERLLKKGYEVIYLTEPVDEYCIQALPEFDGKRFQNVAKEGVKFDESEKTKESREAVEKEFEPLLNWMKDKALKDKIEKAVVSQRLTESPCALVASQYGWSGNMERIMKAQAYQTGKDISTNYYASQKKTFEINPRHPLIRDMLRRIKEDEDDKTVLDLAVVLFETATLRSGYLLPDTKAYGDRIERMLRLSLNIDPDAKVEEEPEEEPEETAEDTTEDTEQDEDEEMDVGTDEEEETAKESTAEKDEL
Sequence of UniProt Q9UKY7 (Q9UKY7 whole entry): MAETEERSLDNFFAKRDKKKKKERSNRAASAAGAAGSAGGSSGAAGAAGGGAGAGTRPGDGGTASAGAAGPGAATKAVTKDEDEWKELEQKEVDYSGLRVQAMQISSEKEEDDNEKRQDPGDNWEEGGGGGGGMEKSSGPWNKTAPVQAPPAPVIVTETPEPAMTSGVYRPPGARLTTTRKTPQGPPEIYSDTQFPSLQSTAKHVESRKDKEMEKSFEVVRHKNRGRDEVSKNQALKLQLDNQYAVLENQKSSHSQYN
Sequence of UniProt P21796 (P21796 whole entry): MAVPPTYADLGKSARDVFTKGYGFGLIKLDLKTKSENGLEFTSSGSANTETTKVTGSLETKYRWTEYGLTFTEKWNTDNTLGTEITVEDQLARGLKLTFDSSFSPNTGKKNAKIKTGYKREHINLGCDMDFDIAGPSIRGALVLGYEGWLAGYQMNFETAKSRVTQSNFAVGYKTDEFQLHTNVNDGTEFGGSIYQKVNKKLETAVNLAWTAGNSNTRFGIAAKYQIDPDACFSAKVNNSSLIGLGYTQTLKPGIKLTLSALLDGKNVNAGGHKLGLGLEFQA

Compound in the experiment: C#CCNC(=O)CCSSCCC(=O)NCCc1ccc(C=O)c(C=O)c1
Kind of experiment: lysine labeling ratio R10:1 (500 µM / 50 µM probe), SILAC-ABPP in living cells; higher = lower intrinsic lysine reactivity toward the probe, active = 2 or less. The conditions noted are these: HeLa; probe concentrations 500 vs 50 µM. A digest of the protocol:
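Forward and reverse SILAC label swaps were used with living light and heavy HeLa cells in PBS at room temperature, which were given an alkyne-tagged, disulfide-linked lysine probe at 50 µM or 500 µM. R is the per-lysine filtered median high-probe/low-probe MS1 peptide ratio, with the median then taken across both swap directions. Values are limited to 20.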
In the case of “ADAM9 (lysine site: K290) (UniProt Q13443)”, the “lysine labeling ratio R10:1” value was 2.64.

“SDC4 (lysine site: K104) (UniProt P31431)”: the “lysine labeling ratio R10:1” value is 3.81.

On to “ACTN4 (lysine site: K331) (UniProt O43707)”, for which the “lysine labeling ratio R10:1” value was 1.71 (active).

“TGFBR3 (lysine site: K314) (UniProt Q03167)”: the “lysine labeling ratio R10:1” value was 1.51 (active).

Turning to UniProt P02533 (lysine site: K251), the “lysine labeling ratio R10:1” value is 5.36.

As to “TXLNA (lysine site: K256) (UniProt P40222)”, the “lysine labeling ratio R10:1” value is 3.67.

“GPC1 (lysine site: K383) (UniProt P35052)”: the “lysine labeling ratio R10:1” value is 1.73 (active).

Turning to “PABPC1 (lysine site: K512) (UniProt P11940)”, the “lysine labeling ratio R10:1” value is 3.06.

As for UniProt Q99653 (lysine site: K188), the “lysine labeling ratio R10:1” value is 1.18 (active).

On to “TPM4 (lysine site: K13) (UniProt P67936)”, for which the “lysine labeling ratio R10:1” value was 3.28.

Turning to “HSPB1 (lysine site: K123) (UniProt P04792)”, the “lysine labeling ratio R10:1” value was 2.35.

On to “FAT1 (lysine site: K369) (UniProt Q14517)”, for which the “lysine labeling ratio R10:1” value is 1.01 (active).

For “TXNRD1 (lysine site: K245) (UniProt Q16881)”, the “lysine labeling ratio R10:1” value was 7.79.

Take “FN1 (lysine site: K2027) (UniProt P02751)”: the “lysine labeling ratio R10:1” value is 13.

As to “FLNB (lysine site: K960) (UniProt O75369)”, the “lysine labeling ratio R10:1” value was 1.54 (active).

As for “NCL (lysine site: K545) (UniProt P19338)”, the “lysine labeling ratio R10:1” value was 3.2.

On to “PTPRF (lysine site: K906) (UniProt P10586)”, for which the “lysine labeling ratio R10:1” value is 4.94.

On to “ITGA6 (lysine site: K946) (UniProt P23229)”, for which the “lysine labeling ratio R10:1” value was 2.37.

In the case of “CHCHD3 (lysine site: K63) (UniProt Q9NX63)”, the “lysine labeling ratio R10:1” value was 1.33 (active).

Take “RPL3 (lysine site: K250) (UniProt P39023)”: the “lysine labeling ratio R10:1” value was 2.54.

As for UniProt P61160 (lysine site: K368), the “lysine labeling ratio R10:1” value is 3.41.

As to “IGF2R (lysine site: K393) (UniProt P11717)”, the “lysine labeling ratio R10:1” value was 3.23.

With “TXNDC5 (lysine site: K429) (UniProt Q8NBS9)”, the “lysine labeling ratio R10:1” value was 0.74 (active).

On to UniProt P83731 (lysine site: K97), for which the “lysine labeling ratio R10:1” value is 1.9 (active).

Regarding “ACSL4 (lysine site: K702) (UniProt O60488)”, the “lysine labeling ratio R10:1” value was 2.14.

Take “IARS (lysine site: K903) (UniProt P41252)”: the “lysine labeling ratio R10:1” value is 1.66 (active).

As to “CLTB (lysine site: K122) (UniProt P09497)”, the “lysine labeling ratio R10:1” value is 2.57.

Take “VDAC1 (lysine site: K274) (UniProt P21796)”: the “lysine labeling ratio R10:1” value is 0.919 (active).

Regarding “FLNA (lysine site: K1294) (UniProt P21333)”, the “lysine labeling ratio R10:1” value was 2.32.

Take “NUMA1 (lysine site: K1667) (UniProt Q14980)”: the “lysine labeling ratio R10:1” value is 0.807 (active).

As for “HSP90B1 (lysine site: K97) (UniProt P14625)”, the “lysine labeling ratio R10:1” value was 5.42.

On to “SPTAN1 (lysine site: K1288) (UniProt Q13813)”, for which the “lysine labeling ratio R10:1” value is 1.21 (active).

Consider “DYNC1H1 (lysine site: K3480) (UniProt Q14204)”, for which the “lysine labeling ratio R10:1” value is 1.73 (active).

Take “CDH2 (lysine site: K223) (UniProt P19022)”: the “lysine labeling ratio R10:1” value was 2.63.

“IGF2R (lysine site: K527) (UniProt P11717)”: the “lysine labeling ratio R10:1” value is 2.81.

Turning to “SDCBP (lysine site: K223) (UniProt O00560)”, the “lysine labeling ratio R10:1” value was 2.46.

As to “RPS19 (lysine site: K143) (UniProt P39019)”, the “lysine labeling ratio R10:1” value was 1.75 (active).

On to “SLC39A6 (lysine site: K156) (UniProt Q13433)”, for which the “lysine labeling ratio R10:1” value was 3.23.

In the case of “CDV3 (lysine site: K15) (UniProt Q9UKY7)”, the “lysine labeling ratio R10:1” value is 2.4.

Take “SPTBN1 (lysine site: K1063) (UniProt Q01082)”: the “lysine labeling ratio R10:1” value was 7.24.
